Data: PubChem BioAssay (NCI)
The panel holds about 83,000 compounds, 20% with a hit somewhere; the sample as a whole holds those more often.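 Method: cells in 96-well plates; compound added at one concentration; 48 h incubation; percent growth measured; values under 10 scored active.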

How the values were obtained:
Assay in all cases: NCI-60 one-dose screen, 48 h (100 = growth as untreated, 0 = no growth, -100 = all killed)
Details in all cases: 10 µM
[1] = system: RPMI-8226 leukemia
[2] = system: OVCAR-8 ovarian
[3] = system: OVCAR-5 ovarian
[4] = system: OVCAR-4 ovarian
[5] = system: SK-OV-3 ovarian
[6] = system: IGROV1 ovarian
[7] = system: OVCAR-3 ovarian
[8] = system: HS 578T breast
[9] = system: NCI/ADR-RES ovarian
[10] = system: T-47D breast
[11] = system: BT-549 breast
[12] = system: MDA-MB-435 melanoma
[13] = system: SW-620 colon
[14] = system: MCF7 breast
[15] = system: HCT-116 colon
[16] = system: HCC-2998 colon
[17] = system: KM12 colon

Measured: growth

CCN1CCCC1CNC(=O)c1ncc(-c2ccc(C(F)(F)F)cc2)c(NC2CCCCCC2)n1 (stereo not drawn)
inactive: [1] 58.9% | [2] 74% | [3] 101% | [4] 78% | [5] 89.9% | [6] 77% | [7] 79.5% | [8] 92.1% | [9] 89.7% | [10] 78.9% | [11] 99.2% | [12] 72.6% | [13] 96.2% | [14] 43.6% | [15] 54.9% | [16] 72.4% | [17] 75.3%

CN(Cc1ccccc1)Cc1ccc([N+](=O)[O-])cc1I
inactive: [1] 91.9% | [2] 102% | [3] 93.7% | [4] 91% | [5] 94.9% | [6] 92.5% | [7] 98.9% | [8] 95.4% | [9] 103% | [10] 93.9% | [11] 87.7% | [12] 102% | [13] 89% | [14] 91.6% | [15] 84% | [16] 106% | [17] 93.2%

N#CCCN(NC(=O)OCc1ccccc1)C(=O)OCc1ccccc1
inactive: [1] 110% | [2] 99% | [3] 108% | [4] 111% | [5] 122% | [6] 118% | [7] 118% | [8] 103% | [9] 105% | [10] 109% | [11] 109% | [12] 105% | [13] 102% | [14] 107% | [15] 95.4% | [16] 106% | [17] 109%

O=C(CCCCC[P+](c1ccccc1)(c1ccccc1)c1ccccc1)NC(COC(=O)C(Cl)Cl)(COC(=O)C(Cl)Cl)COC(=O)C(Cl)Cl
inactive: [1] 83.3% | [2] 95% | [3] 98.6% | [4] 100% | [5] 94.3% | [6] 100% | [7] 103% | [8] 110% | [9] 114% | [10] 90.8% | [11] 94.9% | [12] 102% | [13] 107% | [14] 95.2% | [15] 100% | [16] 109% | [17] 107%

O=C(O)c1ccc(P(=O)(O)O)c([N+](=O)[O-])c1
inactive: [1] 102% | [2] 98% | [3] 107% | [4] 104% | [5] 107% | [6] 119% | [7] 111% | [8] 104% | [9] 108% | [10] 104% | [11] 102% | [12] 96% | [13] 98.2% | [14] 99.3% | [15] 113% | [16] 111% | [17] 105%

Cc1ccc(NC(=O)Nc2nc3ccccc3s2)cc1NC(=O)Nc1nc2ccccc2s1
inactive: [1] 42.8% | [2] 50.4% | [3] 104% | [4] 82.3% | [5] 95.8% | [6] 53.6% | [7] 96.2% | [8] 77.3% | [9] 91.7% | [10] 80.6% | [11] 104% | [12] 97.1% | [13] 102% | [14] 64.6% | [15] 84.9% | [16] 93.4% | [17] 88.2%

CCN(CC)CCC(=O)Nc1cccc2c1C(=O)c1c(c(O)c3ccccc3c1O)C2=O
inactive: [1] 33.2% | [2] 45.3% | [3] 80.9% | [4] 60.2% | [5] 63.6% | [6] 36.9% | [7] 64.8% | [8] 76.6% | [9] 46.9% | [10] 41.2% | [11] 68.8% | [12] 91.6% | [13] 43.8% | [14] 30.3% | [15] 44.9% | [16] 80.9% | [17] 56.9%

O=C(Nc1ccc(CN2CCc3nc4cc(O)c(O)cc4cc32)cc1)c1ccc(Cl)c(Cl)c1
inactive: [1] 103% | [2] 106% | [3] 106% | [4] 117% | [5] 106% | [6] 102% | [7] 104% | [8] 102% | [9] 106% | [10] 88.6% | [11] 101% | [12] 100% | [13] 97.2% | [14] 93.7% | [15] 100% | [16] 112% | [17] 99.9%

COc1ccc(S(=O)(=O)NCCCNc2nccc(-c3c(-c4ccc(F)cc4)nc4sccn34)n2)cc1
inactive: [1] 47.8% | [2] 41.9% | [3] 92.6% | [4] 77.3% | [5] 74.5% | [6] 30.2% | [7] 74.9% | [8] 83% | [9] 53.3% | [10] 24.2% | [11] 70.6% | [12] 27.9% | [13] 74.8% | [14] 33.6% | [15] 42.1% | [16] 65.5% | [17] 40.6%
